CYP2C19 activ = human CYP2C19 activators, primary screen, biochemical, luminescence; AID 1025, 2008; 96,000 tested, under 10 active; recombinant CYP2C19, luciferin-H EGE luminescence; stronger effect = higher value; 0 = fully inhibited enzyme, 1 = untreated enzyme; Cytochrome P450 2C19 (Homo sapiens), P33261; activation factor at 5 µM;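 active means activation factor of at least 2 at 5 µM in the primary screen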;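 further: 0 = wells with 2.5 mM tranylcypromine and 1 = vehicle-only wells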
Measles CPE = compounds protecting cells from measles virus cytopathic effect, primary screen, measles RdRp inhibitor project, single point, MLSMR library, absorbance; Measles virus-infected cells, CPE protection; protection (pct of control), % at 4 µM; hit rate 1.5% among 140,000; in the data active means protection mostly above about 24%, no sharp cut-off; inactive means mostly below about 26%
CYP2C9 act = human CYP2C9 activators, primary screen, biochemical, luminescence. Cytochrome P450 2C9 (Homo sapiens), P11712. recombinant CYP2C9, luciferin-H conversion; stronger effect = higher value; factor 1 = untreated enzyme, 0 = blocked. activation factor at 5 µM. hit rate 1.4% among 96,000;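 active means activation factor of 2 or more for CYP2C9 at a 5 µM dose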;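 further: 0 = sulfaphenazole-blocked wells and 1 = vehicle-only wells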
Target sequence (P11712 whole entry, looked up): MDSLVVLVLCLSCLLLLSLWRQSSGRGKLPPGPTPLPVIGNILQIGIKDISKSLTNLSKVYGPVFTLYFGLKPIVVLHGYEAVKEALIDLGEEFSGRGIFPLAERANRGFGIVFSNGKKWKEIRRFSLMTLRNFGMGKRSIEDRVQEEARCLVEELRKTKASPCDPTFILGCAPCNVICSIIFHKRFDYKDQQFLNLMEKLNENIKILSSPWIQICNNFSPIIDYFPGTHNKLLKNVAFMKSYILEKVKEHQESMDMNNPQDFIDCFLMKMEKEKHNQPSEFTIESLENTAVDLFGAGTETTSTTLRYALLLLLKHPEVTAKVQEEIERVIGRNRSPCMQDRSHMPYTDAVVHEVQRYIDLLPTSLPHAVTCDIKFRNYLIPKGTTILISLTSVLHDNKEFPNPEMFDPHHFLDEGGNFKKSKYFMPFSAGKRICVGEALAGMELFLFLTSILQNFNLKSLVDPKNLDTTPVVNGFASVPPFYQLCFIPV
CYP2C19 inhib = blockers of cytochrome P450 2C19 activity – biochemical, luminescence, ADME assay, primary screen; inhibition, % at 5 µM; AID 778, 2007; CYP2C19 Supersomes, luciferin-H EGE luminescence, 30 min; hit rate 21% among 96,000;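 active means CYP2C19 inhibition above a set limit at 5 µM in the primary screen, cut at about 50% in these data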;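 further: plate controls were negative control wells for no effect and 2.5 mM tranylcypromine positive control for full effect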
CYP2C9 inhib = blockers of cytochrome P450 2C9 activity – biochemical, luminescence, ADME assay, primary screen | CYP2C9 Supersomes, luciferin-H conversion | inhibition, % at 5 µM | AID 777, 2007 | P11712 | hit rate 20% among 96,000;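 active means blocking of liver enzyme CYP2C9 beyond about 50% at 5 µM, limit read from the data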
Numbers without * were called inactive; x = no result given. Hits are enriched below; roughly 22% of the tested compounds scored in any of these assays.

SMILES	CYP2C19 activ	Measles CPE	CYP2C9 act	CYP2C19 inhib	CYP2C9 inhib
CCOC(=O)c1cnc(SCc2nc(N)nc(Nc3ccccc3)n2)nc1N	0.3	3	0.2	66*	84*
CCCN(CCC)CCCNC(=O)C1c2cc(OC)c(OC)cc2C(=O)N(C)C1c1cccs1 (configuration not stated)	1	5	1	0	-5
CCOc1ccc(Cl)cc1CSc1ncn[nH]1	x	13	x	x	x
CC(C)(C)NS(=O)(=O)c1ccc(CCC(=O)Nc2cc(Cl)ccc2Oc2ccccc2)cc1	0.3	2	0.1	73*	90*
COc1cc(NC(=S)N2CCN(C(=O)c3ccco3)CC2)c(OC)cc1Cl	x	10	x	x	x
CCn1cc(/C=N\NC(=O)c2csc3ccccc23)c(C)n1	0.9	14	0.9	8	10
CS(=O)(=O)N(CC(=O)N1CCCC1)c1ccc2c(c1)OCCO2	0.8	4	0.7	23	25
CC(C)C(NC(=O)OCc1ccccc1)C(=O)O (configuration not stated)	0.8	1	1.1	17	-5
O=C(CC(c1ccccc1)c1ccccc1)OCn1nnc2ccccc2c1=O	0.2	23	0.1	85*	95*
Cn1c(-c2ccc(Br)cc2)cnc1NCc1cccnc1	0.6	6	0.8	37	23
O=C(NCC1CCCO1)C(C(=O)c1ccccc1)n1ccccc1=O (configuration not stated)	1.2	13	1.1	-20	-15
COC(=O)c1ccc2c(c1)S(=O)(=O)NC(=NCc1ccco1)S2	0.8	85*	1.2	22	-22
Cc1c(Cl)cnc(NC(=O)COC(=O)c2ccc3c(c2)OCO3)c1Cl	x	4	x	x	x
Cc1ccc2oc(-c3ccc(C)c(NC(=S)NC(=O)c4cccs4)c3)nc2c1	x	59*	x	x	x
CCOC(=O)c1cc(CC)sc1NC(=O)c1ccc2c(c1)OCCO2	1	6	0.7	-3	25
CC1CCN(CC(=O)Nc2ccccc2C#N)CC1	0.2	4	0.7	75*	31
O=C(NCCCN1CCCC1=O)c1ccc2c(c1)ncn2C1CCCCC1	x	41*	x	x	x
Cc1cc2nc(Sc3c([N+](=O)[O-])nc(C)n3Cc3ccccc3)[nH]c2cc1C	x	15	x	x	x
CNC(=S)NN(c1ccccc1)c1ccccc1	0.2	10	0.9	78*	8
CCc1nc2ccccc2c(C(=O)O)c1C	0.5	11	0.6	48	39
CCOCCSc1nc2c(c(=O)[nH]c(=O)n2C)n1CCCc1ccccc1	0.8	3	0.8	21	24
Nc1nonc1-c1nc2ccccc2[nH]1	0.8	2	0.8	21	16
COCCOC(=O)C1=C(C)NC2=C(C(=O)CC(C)(C)C2)C1c1cc2c(cc1Br)OCO2 (configuration not stated)	0.1	x	0.2	94*	81*
COC(=O)CSc1nnc(-c2ccccc2O)n1-c1ccc(C)cc1	0.4	5	0.6	57*	37
CSc1nnc(Cn2c(=O)sc3ccccc32)n1-c1ccccc1	0.5	8	0.6	53*	35
SMILES	CYP2C19 activ	Measles CPE	CYP2C9 act	CYP2C19 inhib	CYP2C9 inhib
CCn1c(Cc2ccccc2)nnc1SCC(=O)Nc1ccc(N2CCOCC2)c(Cl)c1	0.2	7	0.4	80*	58*
Cc1ccc(S(=O)(=O)N(CC(=O)Nc2ccccc2C(=O)O)c2cccc(Cl)c2C)cc1	x	14	x	x	x
NC(=O)c1ccccc1NC(=O)NC1CCCCC1	x	4	x	x	x
CCCCNC(=S)NNC(=O)c1nn(C)c(C)c1Cl	x	1	x	x	x
CCOC(=O)C1CCCCN1Cc1cccc(F)c1 (configuration not stated)	0.1	29	0.7	89*	29
Cc1oc(-c2cccc(Cl)c2)nc1CN1CCCC(C(=O)NCc2ccco2)C1 (configuration not stated)	0.9	5	0.8	15	18
CCOc1ccc(-c2nc(C#N)c(NCC3CCCO3)o2)cc1 (configuration not stated)	1	7	0.9	-2	7

Bioassay records from PubChem BioAssay.
